Compound activity: PubChem BioAssay, several laboratories
Rows were chosen to be rich in hits. Some 1.2% of all compounds tested hit in one or more screens of this group.
UBC9 SUMO inh: inhibitors of human SUMOylation (UBC9) | P63279 | HTRF SUMOylation assay, SAE1/SAE2 + UBC9, in vitro | inhibition, % at 35 µM | 290,000 tested, 0.36% active; in the data active = inhibition above about 50%, passing the limit was not always enough
FAS TE block: inhibitors of human fatty acid synthase thioesterase domain; recombinant FAS-TE, OMFH fluorogenic substrate, fluorescence endpoint; AID 602261; inhibition, % at 15 µM; 360,000 tested, 0.67% active; P49327;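 active = compounds whose normalised, plate-corrected inhibition of enzyme fluorescence in the single-dose primary screen is 50% or more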
PKD1 kinase inh: blocks activity of human protein kinase D1 | Q15139 | PKD1 kinase fluorescence polarization assay | inhibition, % (concentration not given with the values) | 200,000 tested, 0.056% active; in the data active = inhibition above about 50%
Furin inh: human furin inhibition; P09958; purified furin, fluorogenic substrate cleavage; inhibition, % at 20 µM or 30 µM; 220,000 tested, 0.061% active; AID 463115; in the data active = inhibition above about 25%
Target sequence (P09958 108-714 limits assumed): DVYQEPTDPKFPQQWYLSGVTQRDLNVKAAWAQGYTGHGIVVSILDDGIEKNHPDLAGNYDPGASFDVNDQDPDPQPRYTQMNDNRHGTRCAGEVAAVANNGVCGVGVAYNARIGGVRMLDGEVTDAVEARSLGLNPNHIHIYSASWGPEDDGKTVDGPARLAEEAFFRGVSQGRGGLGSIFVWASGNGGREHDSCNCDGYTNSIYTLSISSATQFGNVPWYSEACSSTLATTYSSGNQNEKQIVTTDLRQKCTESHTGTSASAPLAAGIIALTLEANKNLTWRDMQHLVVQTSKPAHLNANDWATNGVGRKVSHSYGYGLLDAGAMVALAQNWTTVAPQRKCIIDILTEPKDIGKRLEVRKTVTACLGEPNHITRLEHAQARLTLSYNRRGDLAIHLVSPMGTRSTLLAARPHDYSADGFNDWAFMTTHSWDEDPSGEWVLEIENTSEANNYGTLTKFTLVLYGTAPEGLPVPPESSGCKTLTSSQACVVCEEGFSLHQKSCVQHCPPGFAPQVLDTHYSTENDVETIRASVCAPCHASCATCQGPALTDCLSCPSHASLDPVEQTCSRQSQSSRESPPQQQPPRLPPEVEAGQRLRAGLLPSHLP
p97 inhibitor: human p97 ATPase inhibition. recombinant p97 ATPase, Kinase-Glo ATP luminescence, 3 h. P55072. 220,000 tested, 0.42% active. inhibition, % at 8 µM; in the data active = inhibition above about 15%
DTT redox prof: compounds producing H2O2 with reducing agent – biochemical, NIH compound library profiling, artefact control for MLSCN library redox annotation, primary screen | DTT-dependent redox cycling H2O2, phenol red/HRP absorbance; 100% = 100 µM peroxide control, 0% = buffer | activation, % at 10 µM | 200,000 tested, 0.03% active;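 active = activation of at least 50% relative to the plate's high and low controls in the primary single-dose screen; inactive = activation below 50%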;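 note: compound incubated with DTT at 0.8 mM final as the reducing agent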
FAS-TE inh conf: confirmation of human fatty acid synthase thioesterase inhibitors | shares compounds with FAS TE block | recombinant FAS-TE, OMFH fluorogenic substrate, fluorescence | inhibition, % at 15 µM | 2,300 tested, 45% active | AID 624325;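 active = compounds inhibiting the enzyme by at least 50% at 15 µM in any one of the replicates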
Of the large screens only hits and unclear results are named; the others gave an inactive call (follow-up assays come after a bar, where shown).

CCC(CC)C(=O)Nc1nnc(S(=O)(=O)N2CCCc3ccccc32)s1	none (no result: PKD1 kinase inh, Furin inh, p97 inhibitor, DTT redox prof)
C[C@@]12C(=O)Nc3cc(Cl)ccc3C(=O)N1[C@H]1c3ccccc3OC[C@@H]1[C@@H]2c1ccccc1	FAS TE block 87 (no result: UBC9 SUMO inh, PKD1 kinase inh, Furin inh, p97 inhibitor, DTT redox prof) | FAS-TE inh conf inactive
CN(C1CCCCC1)S(=O)(=O)c1ccc(SCC(=O)C(C)(C)C)nc1	FAS TE block 54 (no result: UBC9 SUMO inh, PKD1 kinase inh, Furin inh, p97 inhibitor, DTT redox prof) | FAS-TE inh conf inactive
C[C@H]1CN([C@@H](C)CO)C(=O)CCCn2nncc2CO[C@H]1CN(C)C(=O)Nc1ccnc(N2CCOCC2)c1	none (no result: UBC9 SUMO inh, PKD1 kinase inh, Furin inh, p97 inhibitor, DTT redox prof)
O=C(NNC(=O)c1ccncc1)Nc1ccc(Cl)cc1	none (no result: UBC9 SUMO inh, PKD1 kinase inh, Furin inh, p97 inhibitor, DTT redox prof)
COc1cc(N)c(C(=O)c2nccc3cc(OC)c(OC)cc23)cc1OC	none (no result: PKD1 kinase inh, Furin inh, p97 inhibitor, DTT redox prof)
CCOC(=O)CC(NC(=O)c1cc2ccccc2oc1=O)c1cccc([N+](=O)[O-])c1 (configuration not stated)	FAS TE block 50 | FAS-TE inh conf 55
O=C1CC(c2cccc([N+](=O)[O-])c2)c2c(ccc3ccccc23)N1 (configuration not stated)	FAS TE block 55 | FAS-TE inh conf 49
COc1ccc(OC)c(S(=O)(=O)Nc2cccc(-c3ccc(N4CCCCCC4)nn3)c2)c1	none (no result: PKD1 kinase inh, Furin inh, p97 inhibitor, DTT redox prof)
O=C(CSc1nnc(-c2ccccn2)n1Cc1ccco1)c1ccc(-c2ccccc2)cc1	FAS TE block 51 | FAS-TE inh conf inactive
N#CCSc1nc2c(sc(=S)n2Cc2ccco2)c(=O)n1-c1ccc(F)cc1	FAS TE block 58 | FAS-TE inh conf inactive
COc1ccc(/C=N\NC(=O)CNC(=O)C(c2ccccc2)c2ccccc2)cc1[N+](=O)[O-]	FAS TE block 54 | FAS-TE inh conf 42
Cc1cccc(C)c1NC1=C(Cl)C(=O)OC1OC(=O)c1ccccc1 (configuration not stated)	FAS TE block 64 | FAS-TE inh conf 29
O=C1CC(c2cccc(Cl)c2)c2cc3c(cc2N1)CCC3 (configuration not stated)	none
Cn1c(SCc2cccc([N+](=O)[O-])c2)nc2ccccc2c1=O	none (no result: UBC9 SUMO inh, PKD1 kinase inh, Furin inh, p97 inhibitor, DTT redox prof)
Cc1ccc(NC2=C(Cl)C(=O)OC2OC(=O)c2ccccc2)c(C)c1 (configuration not stated)	none
Nc1cccc2c1C(=O)N(C(=O)/C=C/c1cccc(F)c1)C2=O	none
COCCn1c(SCc2cccc([N+](=O)[O-])c2)nc2ccccc2c1=O	FAS TE block 51 (no result: PKD1 kinase inh, Furin inh, p97 inhibitor, DTT redox prof) | FAS-TE inh conf inactive
COc1ccccc1-c1cnc(C(O)c2cc(Cl)cc(Cl)c2)[nH]1 (configuration not stated)	none (no result: UBC9 SUMO inh, PKD1 kinase inh, Furin inh, p97 inhibitor, DTT redox prof)
CCc1ccc(OCC(=O)N/N=C/c2cc([N+](=O)[O-])ccc2N2CCOCC2)cc1	FAS TE block 73 | FAS-TE inh conf inactive
C[C@@]12C(=O)Nc3ccc(F)cc3C(=O)N1[C@H]1c3cc(Cl)ccc3OC[C@@H]1[C@@H]2c1ccccc1	FAS TE block 85 (no result: UBC9 SUMO inh, PKD1 kinase inh, Furin inh, p97 inhibitor, DTT redox prof) | FAS-TE inh conf inactive
Cc1ccc(N2C(=O)c3cccc4c(Oc5ccccc5[N+](=O)[O-])ccc(c34)C2=O)c(C)c1	FAS TE block 61 | FAS-TE inh conf inactive
Cc1ccc(C(=O)CN(C(=O)c2ccc(Cl)c(Cl)c2)N2C(=O)C3C4C=CC(C4)C3C2=O)cc1 (configuration not stated)	FAS TE block 61 | FAS-TE inh conf inactive
O=C(Nc1nc(-c2ccccc2)c(-c2ccccc2)s1)c1ccc(S(=O)(=O)N2CCCC2)cc1	FAS TE block 67 | FAS-TE inh conf inactive
Cc1ccc(N(CCC(=O)N2CCOCC2)S(=O)(=O)c2ccccc2)cc1	none (no result: UBC9 SUMO inh, PKD1 kinase inh, Furin inh, p97 inhibitor, DTT redox prof)
O=C(c1ccncc1)N(c1ccc2oc3c(c2c1)CCCC3)S(=O)(=O)c1ccc(F)cc1	FAS TE block 65 | FAS-TE inh conf inactive
Cc1ccc(S(=O)(=O)Nc2ccc3c(c2)c2c(n3S(=O)(=O)c3ccc(C)cc3)CCCC2=O)cc1	FAS TE block 51 | FAS-TE inh conf inactive
COc1ccc(CN2C(=O)Cc3c2nc(N)c2c(N)nc(N4CCCCC4)c(C#N)c32)cc1	none (no result: FAS TE block)
Cc1ccc(/C=C2/SC(=S)N(C3CCCCC3)C2=O)o1	none (no result: PKD1 kinase inh, Furin inh, p97 inhibitor, DTT redox prof)
Cc1cc(O)ccc1-c1cc(C(=O)NCc2ccc(F)cc2)[nH]n1	none (no result: UBC9 SUMO inh, PKD1 kinase inh, Furin inh, p97 inhibitor, DTT redox prof)
C#CCOCCOCCOCCNc1nc(N2CCN(C(=O)[C@H](CCC(=O)O)n3cc(C(N)Cc4ccc(O)cc4)nn3)CC2)nc(N2CCN(C(=O)[C@H](Cc3cc4ccccc4[nH]3)n3cc(C(N)CC(C)C)nn3)CC2)n1 (some centres not stated)	none (no result: FAS TE block)
COc1ccc(C(=O)NC(C)c2cccnc2)cc1S(=O)(=O)N(C)Cc1ccccc1 (configuration not stated)	none (no result: UBC9 SUMO inh, PKD1 kinase inh, Furin inh, p97 inhibitor, DTT redox prof)
